Reference: the supplement of paper PMC10849652
Of roughly 8,800 targets only a part is listed; those with a hit were picked by preference. About 0.5% of all pairs of compound and target were hits.

Legend:
Test in all cases: log2 fold change, soluble protein after heating vs DMSO (PISA); higher = thermal stabilisation; K562 lysate, 10 uM; active = over 0.2 and 3.5 SD of the protein, either way, in both replicates (recomputed)
alvocidib = compound: CN1CC[C@H](c2c(O)cc(O)c3c(=O)cc(-c4ccccc4Cl)oc23)[C@H](O)C1 [alvocidib]
Procedure, shortened: (§1)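 Pellets of K562 cells were dounce-homogenised in PBS pH 7.4 with 1 mM MgCl2, and the crude extract was held at 1 mg/mL protein for a 30 min treatment with 10 μM compound. Aliquots were heated for 3 min over 48°C-58°C and pooled before NP-40 was added to 0.5% at 4°C. The supernatant from 21,000xg for 90 min was quantified by TMTpro 16plex LC-MS/MS with channel sums equalised. Values are reported from duplicates as log-two fold change in thermal stability relative to solvent controls.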

Tubastatin A = compound: CN1CCc2c(c3ccccc3n2Cc2ccc(C(=O)NO)cc2)C1 [Tubastatin A]
Procedure, shortened: as §1

[1] = compound: CNC(=O)C1=CC=CC=C1NC2=NC(=NC=C2Cl)NC3=C(C=C(C=C3)N4CCOCC4)OC
Procedure, shortened: as §1

defactinib = compound: CNC(=O)c1ccc(Nc2ncc(C(F)(F)F)c(NCc3nccnc3N(C)S(C)(=O)=O)n2)cc1 [defactinib]
Procedure, shortened: as §1

[2] = compound: CNc1nc(-c2ccc3c(N)n[nH]c3c2)cc(N2C[C@@H](C(=O)NC3CCCCC3)CC[C@H]2C)n1
Procedure, shortened: as §1

encorafenib = compound: COC(=O)N[C@@H](C)CNc1nccc(-c2cn(C(C)C)nc2-c2cc(Cl)cc(NS(C)(=O)=O)c2F)n1 [encorafenib]
Procedure, shortened: as §1

[3] = compound: COC(=O)[C@H](CCSC)NC(=O)C1=C(C=C(C=C1)NC[C@H](CS)N)C2=CC=CC=C2
Procedure, shortened: as §1

alisertib = compound: COc1cc(Nc2ncc3c(n2)-c2ccc(Cl)cc2C(c2c(F)cccc2OC)=NC3)ccc1C(=O)O [alisertib]
Procedure, shortened: as §1

[4] = compound: COc1cc2nc(-c3cc(F)ccc3O)nc(N[C@@H]3CNC[C@H]3C(C)(C)O)c2cc1OC
Procedure, shortened: as §1

gefitinib = compound: COc1cc2ncnc(Nc3ccc(F)c(Cl)c3)c2cc1OCCCN1CCOCC1 [gefitinib]
Procedure, shortened: as §1

lapatinib = compound: CS(=O)(=O)CCNCc1ccc(-c2ccc3ncnc(Nc4ccc(OCc5cccc(F)c5)c(Cl)c4)c3c2)o1 [lapatinib]
Procedure, shortened: as §1

pictilisib = compound: CS(=O)(=O)N1CCN(Cc2cc3nc(-c4cccc5[nH]ncc45)nc(N4CCOCC4)c3s2)CC1 [pictilisib]
Procedure, shortened: as §1

crizotinib = compound: C[C@@H](Oc1cc(-c2cnn(C3CCNCC3)c2)cnc1N)c1c(Cl)ccc(F)c1Cl [crizotinib]
Procedure, shortened: as §1

[5] = compound: C[C@H](C1=CC=C(C=C1)C(=O)NC2=C3C=CNC3=NC=C2)N
Procedure, shortened: as §1

duvelisib = compound: C[C@H](Nc1ncnc2nc[nH]c12)c1cc2cccc(Cl)c2c(=O)n1-c1ccccc1 [duvelisib]
Procedure, shortened: as §1

gandotinib = compound: Cc1cc(Nc2cc(CN3CCOCC3)c3nc(C)c(Cc4ccc(Cl)cc4F)n3n2)n[nH]1 [gandotinib]
Procedure, shortened: as §1

tozasertib = compound: Cc1cc(Nc2cc(N3CCN(C)CC3)nc(Sc3ccc(NC(=O)C4CC4)cc3)n2)n[nH]1 [tozasertib]
Procedure, shortened: as §1

doramapimod = compound: Cc1ccc(-n2nc(C(C)(C)C)cc2NC(=O)Nc2ccc(OCCN3CCOCC3)c3ccccc23)cc1 [doramapimod]
Procedure, shortened: as §1

bafetinib = compound: Cc1ccc(NC(=O)c2ccc(CN3CC[C@H](N(C)C)C3)c(C(F)(F)F)c2)cc1Nc1nccc(-c2cncnc2)n1 [bafetinib]
Procedure, shortened: as §1

[6] = compound: Cc1cccc(CC(=O)N2CCc3c2ccc(-c2cn(C)c4ncnc(N)c24)c3F)n1
Procedure, shortened: as §1

Measured: log2 fold change

LIG3 (UniProt P49916)
Chain of UniProt P49916 (P49916 whole entry, looked up): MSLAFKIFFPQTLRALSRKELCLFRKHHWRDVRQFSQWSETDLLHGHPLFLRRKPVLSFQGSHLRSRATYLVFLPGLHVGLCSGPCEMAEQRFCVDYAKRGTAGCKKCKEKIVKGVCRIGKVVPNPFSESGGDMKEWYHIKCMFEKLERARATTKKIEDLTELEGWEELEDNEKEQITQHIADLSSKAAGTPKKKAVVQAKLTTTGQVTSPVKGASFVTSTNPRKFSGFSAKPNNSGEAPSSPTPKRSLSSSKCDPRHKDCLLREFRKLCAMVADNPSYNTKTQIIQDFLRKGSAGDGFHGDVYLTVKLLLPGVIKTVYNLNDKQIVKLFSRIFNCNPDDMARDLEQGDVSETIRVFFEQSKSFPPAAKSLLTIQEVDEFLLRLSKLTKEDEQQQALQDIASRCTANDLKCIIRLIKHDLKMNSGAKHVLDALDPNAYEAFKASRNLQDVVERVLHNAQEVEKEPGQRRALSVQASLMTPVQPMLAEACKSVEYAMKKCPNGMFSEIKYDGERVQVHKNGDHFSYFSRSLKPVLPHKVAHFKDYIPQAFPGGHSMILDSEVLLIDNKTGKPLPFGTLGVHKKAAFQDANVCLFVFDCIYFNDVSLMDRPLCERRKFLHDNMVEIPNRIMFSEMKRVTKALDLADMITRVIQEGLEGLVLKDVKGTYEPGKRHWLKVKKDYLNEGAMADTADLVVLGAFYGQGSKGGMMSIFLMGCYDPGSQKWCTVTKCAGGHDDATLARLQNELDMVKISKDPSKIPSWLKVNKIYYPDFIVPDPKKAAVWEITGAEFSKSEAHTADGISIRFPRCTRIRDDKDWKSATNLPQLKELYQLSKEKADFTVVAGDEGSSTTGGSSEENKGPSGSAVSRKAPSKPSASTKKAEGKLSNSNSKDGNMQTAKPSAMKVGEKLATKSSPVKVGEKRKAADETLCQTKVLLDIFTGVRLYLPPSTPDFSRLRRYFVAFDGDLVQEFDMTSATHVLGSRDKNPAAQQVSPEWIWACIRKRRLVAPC
inactive: alvocidib -0.017 | Tubastatin A -0.142 | [1] 0.007 | defactinib 0.006 | [2] -0.002 | encorafenib 0.023 | [3] 0.121 | alisertib -0.009 | [4] -0.008 | gefitinib -0.015 | lapatinib -0.007 | pictilisib 0.006 | crizotinib -0.044 | [5] -0.008 | duvelisib 0.01 | gandotinib -0.05 | tozasertib -0.004 | doramapimod 0.016 | bafetinib -0.046 | [6] 0.016

MAP2K2 (UniProt P36507)
Chain of UniProt P36507 (P36507 whole entry, looked up): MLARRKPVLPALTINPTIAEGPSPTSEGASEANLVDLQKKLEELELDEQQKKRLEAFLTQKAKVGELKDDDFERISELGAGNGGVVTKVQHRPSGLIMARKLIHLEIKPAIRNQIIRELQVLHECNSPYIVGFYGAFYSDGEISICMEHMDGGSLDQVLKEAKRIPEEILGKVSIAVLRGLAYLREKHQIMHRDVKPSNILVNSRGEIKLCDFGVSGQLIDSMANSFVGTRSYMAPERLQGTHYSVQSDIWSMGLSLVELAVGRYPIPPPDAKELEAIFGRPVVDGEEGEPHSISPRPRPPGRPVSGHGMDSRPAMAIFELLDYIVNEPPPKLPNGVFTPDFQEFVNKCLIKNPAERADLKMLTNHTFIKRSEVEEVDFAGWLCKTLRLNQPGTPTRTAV
inactive: alvocidib 0.022 | Tubastatin A -0.026 | [1] 0.198 | defactinib 0.036 | [2] 0.015 | encorafenib -0.046 | [3] -0.006 | alisertib -0.013 | [4] 0.009 | gefitinib -0.013 | lapatinib -0.048 | pictilisib 0.015 | crizotinib 0.039 | [5] 0.207 | duvelisib 0.012 | gandotinib -0.065 | tozasertib 0.282 | doramapimod -0.058 | bafetinib -0.063 | [6] -0.015

LYSMD3 (UniProt Q7Z3D4)
Chain of UniProt Q7Z3D4 (Q7Z3D4 whole entry, looked up): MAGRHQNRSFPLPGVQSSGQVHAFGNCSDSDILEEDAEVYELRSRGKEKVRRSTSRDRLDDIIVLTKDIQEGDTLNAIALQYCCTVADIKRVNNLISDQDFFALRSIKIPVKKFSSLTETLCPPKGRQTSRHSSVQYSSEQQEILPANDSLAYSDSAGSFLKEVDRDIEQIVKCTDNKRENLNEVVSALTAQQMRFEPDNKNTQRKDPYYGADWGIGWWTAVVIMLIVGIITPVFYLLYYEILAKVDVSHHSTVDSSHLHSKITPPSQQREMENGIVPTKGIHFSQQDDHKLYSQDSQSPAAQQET
inactive: alvocidib -0.001 | Tubastatin A 0.127 | [1] -0.045 | defactinib -0.062 | [2] 0.092 | encorafenib 0.031 | [3] -0.124 | alisertib 0.001 | [4] 0.112 | gefitinib 0.254 | lapatinib -0.039 | pictilisib -0.039 | crizotinib -0.018 | [5] -0.273 | duvelisib 0.066 | gandotinib 0.307 | tozasertib 0.058 | doramapimod 0.041 | bafetinib -0.057 | [6] 0.23

MRPL46 (UniProt Q9H2W6)
active: [5] 0.452
inactive: alvocidib 0.125 | Tubastatin A -0.097 | [1] 0.28 | defactinib 0.051 | [2] 0.058 | encorafenib -0.032 | [3] 0 | alisertib 0.02 | [4] -0.045 | gefitinib 0.041 | lapatinib 0.019 | pictilisib 0.096 | crizotinib -0.011 | duvelisib 0.033 | gandotinib -0.09 | tozasertib 0.008 | doramapimod 0.024 | bafetinib 0.034 | [6] -0.073

LYAR (UniProt Q9NX58)
Chain of UniProt Q9NX58 (Q9NX58 whole entry, looked up): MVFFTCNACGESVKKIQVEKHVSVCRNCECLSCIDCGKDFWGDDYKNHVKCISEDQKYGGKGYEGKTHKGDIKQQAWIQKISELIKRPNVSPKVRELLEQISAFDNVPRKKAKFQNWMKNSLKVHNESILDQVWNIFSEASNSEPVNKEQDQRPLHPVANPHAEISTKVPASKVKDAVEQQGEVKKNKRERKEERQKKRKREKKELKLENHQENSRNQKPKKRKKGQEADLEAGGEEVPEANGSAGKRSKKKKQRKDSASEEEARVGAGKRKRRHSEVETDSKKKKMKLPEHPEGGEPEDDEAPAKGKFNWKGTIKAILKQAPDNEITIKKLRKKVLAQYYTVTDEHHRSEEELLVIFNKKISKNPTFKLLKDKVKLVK
active: [5] 0.269
inactive: alvocidib 0.072 | Tubastatin A 0.018 | [1] 0.006 | defactinib 0.014 | [2] -0.002 | encorafenib -0.005 | [3] 0.021 | alisertib 0.005 | [4] -0.001 | gefitinib -0.043 | lapatinib 0 | pictilisib 0.025 | crizotinib 0.005 | duvelisib 0.017 | gandotinib -0.119 | tozasertib -0.025 | doramapimod -0.017 | bafetinib -0.008 | [6] -0.099

MED14 (UniProt O60244)
Chain of UniProt O60244 (O60244 whole entry, looked up): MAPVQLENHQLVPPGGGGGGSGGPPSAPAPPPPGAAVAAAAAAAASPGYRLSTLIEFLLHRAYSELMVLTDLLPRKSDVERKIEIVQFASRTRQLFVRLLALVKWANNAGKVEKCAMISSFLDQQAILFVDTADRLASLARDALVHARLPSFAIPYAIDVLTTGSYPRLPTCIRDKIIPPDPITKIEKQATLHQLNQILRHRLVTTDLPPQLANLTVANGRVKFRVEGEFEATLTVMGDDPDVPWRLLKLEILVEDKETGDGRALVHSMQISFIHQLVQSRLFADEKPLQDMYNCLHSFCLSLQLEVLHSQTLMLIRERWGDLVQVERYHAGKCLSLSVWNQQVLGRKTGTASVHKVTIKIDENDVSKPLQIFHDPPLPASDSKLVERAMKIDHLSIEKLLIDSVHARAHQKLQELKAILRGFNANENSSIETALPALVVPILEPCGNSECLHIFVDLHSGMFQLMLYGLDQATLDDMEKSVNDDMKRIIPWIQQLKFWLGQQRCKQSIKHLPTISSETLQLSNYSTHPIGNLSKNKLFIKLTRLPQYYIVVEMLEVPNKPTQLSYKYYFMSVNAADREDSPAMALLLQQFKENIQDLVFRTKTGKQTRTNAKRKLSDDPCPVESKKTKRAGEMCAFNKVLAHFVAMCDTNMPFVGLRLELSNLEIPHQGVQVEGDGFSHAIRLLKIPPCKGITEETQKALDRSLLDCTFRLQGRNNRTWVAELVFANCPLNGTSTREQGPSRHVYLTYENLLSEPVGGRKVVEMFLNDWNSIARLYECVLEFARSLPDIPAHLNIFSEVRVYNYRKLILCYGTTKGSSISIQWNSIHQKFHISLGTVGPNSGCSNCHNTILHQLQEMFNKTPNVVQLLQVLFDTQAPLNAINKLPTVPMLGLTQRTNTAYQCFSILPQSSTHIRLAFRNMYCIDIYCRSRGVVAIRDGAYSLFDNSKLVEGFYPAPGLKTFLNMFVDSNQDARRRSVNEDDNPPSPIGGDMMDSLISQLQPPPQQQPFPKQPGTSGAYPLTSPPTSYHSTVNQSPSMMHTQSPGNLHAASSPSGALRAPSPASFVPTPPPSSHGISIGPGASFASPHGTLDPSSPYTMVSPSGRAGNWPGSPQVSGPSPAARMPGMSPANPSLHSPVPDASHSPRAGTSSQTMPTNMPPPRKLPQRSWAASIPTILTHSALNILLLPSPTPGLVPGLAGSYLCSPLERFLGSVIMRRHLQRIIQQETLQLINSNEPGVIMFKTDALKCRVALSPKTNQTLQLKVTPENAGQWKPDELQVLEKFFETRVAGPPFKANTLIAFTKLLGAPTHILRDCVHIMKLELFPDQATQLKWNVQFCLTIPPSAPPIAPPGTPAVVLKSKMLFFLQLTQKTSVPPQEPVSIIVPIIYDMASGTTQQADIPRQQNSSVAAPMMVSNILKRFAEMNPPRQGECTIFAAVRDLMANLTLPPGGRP
inactive: alvocidib -0.017 | Tubastatin A -0.068 | [1] 0.051 | defactinib -0.008 | [2] 0.015 | encorafenib 0.012 | [3] 0.003 | alisertib -0.028 | [4] -0.018 | gefitinib 0.001 | lapatinib -0.032 | pictilisib -0.006 | crizotinib -0.016 | [5] -0.058 | duvelisib -0.033 | gandotinib -0.016 | tozasertib 0.046 | doramapimod -0.028 | bafetinib -0.036 | [6] 0.037

MAP1S (UniProt Q66K74)
Chain of UniProt Q66K74 (Q66K74 whole entry, looked up): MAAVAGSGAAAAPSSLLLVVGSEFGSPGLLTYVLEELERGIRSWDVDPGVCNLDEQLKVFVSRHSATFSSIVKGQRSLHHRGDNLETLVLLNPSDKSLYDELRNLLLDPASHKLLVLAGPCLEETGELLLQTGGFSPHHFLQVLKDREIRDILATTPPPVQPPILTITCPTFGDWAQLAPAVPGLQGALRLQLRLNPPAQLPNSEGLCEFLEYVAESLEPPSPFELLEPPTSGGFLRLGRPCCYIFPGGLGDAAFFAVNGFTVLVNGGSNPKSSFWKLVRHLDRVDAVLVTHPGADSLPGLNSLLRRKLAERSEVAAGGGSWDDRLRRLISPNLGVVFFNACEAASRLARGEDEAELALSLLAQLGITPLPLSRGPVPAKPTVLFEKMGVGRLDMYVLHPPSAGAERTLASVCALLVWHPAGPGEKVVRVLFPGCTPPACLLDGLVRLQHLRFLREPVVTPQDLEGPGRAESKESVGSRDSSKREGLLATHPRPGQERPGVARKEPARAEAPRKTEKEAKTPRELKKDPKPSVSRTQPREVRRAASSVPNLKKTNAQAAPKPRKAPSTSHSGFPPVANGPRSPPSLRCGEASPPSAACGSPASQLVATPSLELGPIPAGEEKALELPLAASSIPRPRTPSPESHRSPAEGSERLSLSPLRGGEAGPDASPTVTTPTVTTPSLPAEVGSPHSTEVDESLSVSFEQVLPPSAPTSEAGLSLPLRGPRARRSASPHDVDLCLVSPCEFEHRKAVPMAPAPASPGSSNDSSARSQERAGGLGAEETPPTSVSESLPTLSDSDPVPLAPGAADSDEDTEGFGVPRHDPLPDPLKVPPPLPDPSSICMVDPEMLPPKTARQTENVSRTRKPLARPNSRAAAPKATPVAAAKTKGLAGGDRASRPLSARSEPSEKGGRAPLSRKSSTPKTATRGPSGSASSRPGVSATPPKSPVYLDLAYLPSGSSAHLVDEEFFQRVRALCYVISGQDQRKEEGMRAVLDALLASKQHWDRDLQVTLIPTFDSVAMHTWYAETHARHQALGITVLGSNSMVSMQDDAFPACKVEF
inactive: alvocidib 0.027 | Tubastatin A -0.072 | [1] -0.01 | defactinib 0.018 | [2] -0.015 | encorafenib 0.008 | [3] 0.06 | alisertib 0.006 | [4] -0.008 | gefitinib -0.021 | lapatinib 0.009 | pictilisib -0.06 | crizotinib -0.016 | [5] -0.021 | duvelisib 0.004 | gandotinib -0.065 | tozasertib 0.035 | doramapimod 0.003 | bafetinib -0.03 | [6] 0.049

MRPL12 (UniProt P52815)
inactive: alvocidib 0.066 | Tubastatin A 0.117 | [1] 0.06 | defactinib 0.096 | [2] 0.037 | encorafenib 0.003 | [3] -0.079 | alisertib 0.115 | [4] -0.01 | gefitinib -0.153 | lapatinib 0.094 | pictilisib -0.019 | crizotinib 0.086 | [5] -0.1 | duvelisib 0.011 | gandotinib 0 | tozasertib 0.077 | doramapimod -0.031 | bafetinib -0.073 | [6] 0.035
